14-3-3g Raf: alters human 14-3-3 gamma binding to Raf peptide | FP, 14-3-3gamma / TMR-pS259-Raf peptide binding | inhibition, % at 40 µM | actives 0.19% (n = 160,000); in the data active = inhibition above about 30%
Large screens that a line does not name were inactive. Only a selection was taken, and hits are over-represented in it overall.

COc1ccc(-c2n[nH]c3c2C(c2ccc(OC)cc2)N(c2ccc(Br)cc2)C3=O)cc1 (stereo not drawn)	none
O=C(O)c1ccc2c(c1)C1C=CCC1C(c1ccncc1)N2 (stereo not drawn)	none
CC(=O)Oc1ccc(OC(C)=O)c2c1C(=O)c1ccccc1C2=O	14-3-3g Raf 69.1
CN1CCc2nc(SCC(=O)Nc3sc4c(c3C#N)CCCC4)c(C#N)c(-c3ccsc3)c2C1	none
CC(=O)Oc1ccccc1N1C(=O)c2ccccc2C1=O	none
O=C(NCc1ccccn1)c1ccc(CS(=O)(=O)Cc2ccc(Cl)cc2)o1	none
COc1cccc(Oc2cc([N+](=O)[O-])cc3c2C(=O)Nc2ccccc2O3)c1	14-3-3g Raf 60.8
COc1cccc(CNc2cccc3cccnc23)c1O	none
Cn1c(C=C(OC(=O)c2ccccc2)c2ccccc2)nc2ccccc21	none
Cc1ccc(C2CC2(Cl)Cl)cc1 (stereo not drawn)	none
CNc1cc(Nc2ccc(C)cc2)c2c3c(onc13)-c1ccccc1C2=O	none
COC(=O)C(C(=O)OC)c1cc(Br)c2noc3c2c1C(=O)c1ccccc1-3	none
Cc1cc(C)nc(/N=C(\N)Nc2cccc(C)c2Cl)n1	none
CCOc1ccc2[nH]c(=O)c(CN(C(=O)N3CCOCC3)C3CC3)cc2c1	none
